From PubChem BioAssay AID485317 (Broad Institute, 2010) come the findings set out here.

By inhibition is commonly meant the relative decrease from the control value, in per cent.

Hit rate of the full screen: of about 290,000 compounds, about 11,000 (3.8%) were called active. The full list was thinned out, with actives kept by preference. A number with no mark means an inactive call.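 The calls were made as follows: active = mean replicate inhibition above about 79%, with every replicate also reaching it (limit read from the data); inconclusive = only one of the two criteria met; inactive = mean below limit and not every replicate reaching it.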

FAD-linked sulfhydryl oxidase ALR (Homo sapiens), sequence (P55789 whole entry, looked up): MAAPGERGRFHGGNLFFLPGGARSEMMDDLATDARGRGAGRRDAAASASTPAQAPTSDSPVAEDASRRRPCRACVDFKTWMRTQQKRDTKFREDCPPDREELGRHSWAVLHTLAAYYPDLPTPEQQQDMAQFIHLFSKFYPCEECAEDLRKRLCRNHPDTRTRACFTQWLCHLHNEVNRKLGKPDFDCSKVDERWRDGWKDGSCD

This assay addresses FAD-linked sulfhydryl oxidase ALR (Homo sapiens) (UniProt P55789). In words: ALR-catalysed DTT oxidation blockers – biochemical, H2O2 detection, HRP-luminol luminescence, single point, primary screen (AID 485317). The settings on record: purified ALR, stronger effect = higher value, concentration not given here.
In the case of `COc1cc(OC)cc(C(=O)NCC(=O)N2CCCCCCC2)c1`, the inhibition was -4.06%.
Turning to `O=S(=O)(O)Oc1c[nH]c2ccccc12`, the inhibition was -3.63%.
The same measure for `Cc1cc(/C=C2\SC(=O)N(C)C2=O)c(C)n1-c1cccc(C(=O)O)c1`: 81.6% (active); for `CCN(c1ccccc1)S(=O)(=O)c1cccc(C(=O)NCc2ccccc2CN2CCOCC2)c1`: -5.99%.
For the compound `COc1ccccc1CNC(=O)c1ccc(Cl)c(S(=O)(=O)N2CCCC2)c1`, the inhibition is -3.23%.
On to `O=C(Nc1ccccc1-c1nc2ccccc2[nH]c1=O)c1cccs1`, for which the inhibition was 1.37%.
Take `O=C(COC(=O)c1cc(S(=O)(=O)N2CCOCC2)ccc1F)NC1CC1`: the inhibition was -8.45%.
Take `O=C(NNC(=S)Nc1ccc(Br)cc1Cl)c1ccco1`: the inhibition is 82.2% (active).
The same measure for `Cc1ccc(Cc2nnc(SCC(=O)Nc3ccc(C)cc3C)[nH]c2=O)cc1`: -13.1%.
Consider `COc1cc(/C=N/Nc2ccc(C)cc2)cc(Br)c1O`, for which the inhibition is 98.4% (active).
As for `COc1ccc(N2C(=O)CC(Sc3n[nH]c(-c4ccc(C)cc4)n3)C2=O)cc1` (configuration not stated), the inhibition is 98.9% (active).
The same measure for `COc1ccccc1-n1c(SCC(=O)Nc2cccc(C(=O)O)c2)nnc1-c1ccccc1O`: 3.17%; for `Cc1cc(C)c(NC(=O)CSc2nc3ccncc3[nH]2)c(C)c1`: 0.095%; for `COc1ccc(NS(=O)(=O)c2cc(NC(=O)COc3ccccc3F)ccc2OC)cc1`: -2.82%.
On to `C[C@H](OC(=O)n1ccnc1)[C@@H]1O[C@@]2(C)CCC[C@@H]1O2`, for which the inhibition was 4.53%.
The same measure for `O=C(CC(n1cncn1)C(Cl)(Cl)Cl)c1ccc([N+](=O)[O-])cc1` (configuration not stated): 9.46%.
Turning to `COc1cc2c(cc1/C=C1/NC(=O)N(c3ccccc3)C1=O)OCO2`, the inhibition is -7.41%.
On to `CCN(CC)CCn1c2c(c(SCC(=O)Nc3nc4ccccc4s3)nc1=O)CCCC2`, for which the inhibition was 98.7% (active).
Consider `CC(=O)Nc1ccc(S(=O)(=O)Nc2ccc(N3CCOCC3)c(F)c2)cc1`, for which the inhibition is 3.94%.
Regarding `COc1ccc(NC(=O)C(=O)NCC(c2ccco2)N2CCc3ccccc3C2)cc1` (configuration not stated), the inhibition is -1.35%.
In the case of `CSc1ncc(Cl)c(C(=O)Nc2cc(C)ccc2C)n1`, the inhibition was -2.22%.
Turning to `COCCN(C(=O)COC(=O)Cc1cccc(OC)c1)c1c(N)n(Cc2ccccc2)c(=O)[nH]c1=O`, the inhibition is 3.3%.
Consider `COc1ccc(OCC(=O)Nc2cc(C)c(Cl)cc2OC)c([N+](=O)[O-])c1`, for which the inhibition is -2.93%.
Turning to `COc1cc(OC)cc(-c2nc3nc(C)c(CCC(=O)NCc4ccco4)c(C)n3n2)c1`, the inhibition is 0.656%.
With `O=C(COC(=O)c1ccc(F)c(S(=O)(=O)N2CCOCC2)c1)NCc1ccc2c(c1)OCO2`, the inhibition is -8.6%.
As to `CCCCCNC(=O)C1c2ccccc2Oc2ccccc21`, the inhibition was -7.1%.
In the case of `O=C(COc1ccc(F)cc1Br)NCC1COc2ccccc2O1` (configuration not stated), the inhibition was -3.27%.
With `NC(=O)c1ccsc1NC(=O)COC(=O)Cc1n[nH]c(=O)c2ccccc12`, the inhibition was -7.95%.
In the case of `Cc1cccc2c(=O)n3c(nc12)CCCCC3`, the inhibition is -3.58%.
With `CCS(=O)(=O)N1Cc2ccccc2CC1C(=O)Nc1ccc(OC)cc1OC` (configuration not stated), the inhibition was -16.1%.
In the case of `COc1ccc([C@H]2CC(=O)C=C(c3ccc(CO)cc3)C2)cc1`, the inhibition is -0.829%.
The same measure for `Cc1[nH]c2ccccc2c1C(=O)CN1CC(C)CC(C)C1` (configuration not stated): -7.59%.
Regarding `O=c1oc(-c2ccco2)nc2sc3c(c12)CCCCC3`, the inhibition is 88.4% (active).
As to `COc1ccc(CCNC(=O)CS(=O)(=O)Cc2nc(-c3ccc(C)cc3)oc2C)cc1OC`, the inhibition was 21.5%.
As to `O=C(NCC(c1ccco1)N1CCc2ccccc21)c1cccc(F)c1` (configuration not stated), the inhibition is 95.5% (active).
`COc1ccc(-c2c3c(=O)n(C)c(=O)n(C)c3cn2-c2cccc(OC)c2)cc1`: the inhibition was -5.98%.
With `COc1ccc(OC)c(NC(=O)COC(=O)Cc2ccsc2)c1`, the inhibition is -0.814%.
`CN(C)CCCN(C(=O)c1ccc(S(=O)(=O)N2CCCCCC2)cc1)c1nc2cc3c(cc2s1)OCCO3`: the inhibition was -4.06%.
Consider `Cc1ccc(Cn2ccc(NC(=O)C3C4CCC(C4)C3C(=O)O)n2)cc1` (configuration not stated), for which the inhibition is 1.86%.
Take `CCCCOC(=O)CNc1nnc(SCC(=O)OCC)[nH]c1=O`: the inhibition is 100% (active).
On to `O=S1(=O)CC/C(=N\Nc2ccc(F)cc2)c2ccsc21`, for which the inhibition was 98.3% (active).
Regarding `CCOc1cc2[nH]c(=S)n(Cc3ccc(C(=O)N4CCN(C)CC4)cc3)c(=O)c2cc1OCC`, the inhibition is -0.332%.
Turning to `COc1ccc(N=Nc2ccc(O)c(P(=O)(c3ccccc3)c3ccccc3)c2)cc1`, the inhibition was -4.29%.
For the compound `COc1cc(OC)cc(-c2c(-c3cccs3)c3cc(-c4ccc(OC)cc4F)ccc3n2C)c1`, the inhibition was -3.91%.
`CN1C(=O)c2cccc3c(N)ccc(c23)C1=O`: the inhibition was -15.1%.
Consider `Cc1ccc(S(=O)(=O)N2C3C=CC(C3)C2C(=O)O)cc1` (configuration not stated), for which the inhibition is 89.7% (active).
The same measure for `Cc1ccc(NC(=O)CCNC(=O)c2ccc([N+](=O)[O-])cc2)cc1S(=O)(=O)N1CCOCC1`: -6.28%; for `COc1ccc(NC(=O)COC(=O)c2n[nH]c3ccccc23)c(OC)c1`: -2.04%; for `CCCCN1C(=O)C(=O)N(CC(=O)Nc2cccc(C(C)=O)c2)C1=O`: 1.6%.
`COc1ccc(-c2cc(C(=O)N/N=C/c3cccnc3)c3ccccc3n2)c(OC)c1`: the inhibition was 0.831%.
For the compound `CN1CCN(C(=O)/C(=C\c2cccs2)NC(=O)c2cccs2)CC1`, the inhibition is 9.55%.
Turning to `CC(C)C[C@@H](N)c1nnc(SCC(=O)c2ccc(Cl)cc2)o1`, the inhibition was 98.5% (active).
For the compound `C=CCn1c(SCC(=O)CC(=O)OCC)nc2cc(C(=O)N3CCC(C(N)=O)CC3)ccc2c1=O`, the inhibition is 26.8%.
Turning to `COc1ccccc1C(=O)NC(=O)COC(=O)c1ccco1`, the inhibition is -0.0405%.
The same measure for `CC(=O)Nc1cccc(C(=O)OCC(=O)NCc2cc(C)c(O)c(C)c2)c1`: 25.7%; for `O=C(CN1C2=NCCN2c2ccccc21)c1cccs1`: 17.3%.
As for `COc1ccc([C@H]2CC(=O)C=C(/C=C/c3ccccc3)C2)cc1`, the inhibition is 1.57%.
The same measure for `CCCN1C2CCCC1CC(NC(=O)c1cccc(OC)c1)C2` (configuration not stated): -4.94%; for `CCCCn1c(N)c(N(CCC(C)C)C(=O)c2ccc(COc3ccccc3)o2)c(=O)[nH]c1=O`: 0.673%.
Regarding `Nc1nc(SCC(=O)Nc2ccc(Cl)cc2C(F)(F)F)n[nH]1`, the inhibition was 0.457%.
For `COc1cc(C(=O)Nc2ncccc2C)ccc1OCC(=O)N1CCOCC1`, the inhibition is -1.3%.
As for `Cc1cc(=O)[nH]c(SCc2ccc(Cl)cc2)n1`, the inhibition was -9.56%.
Regarding `CN(c1ccc(O)cc1)c1nc(-c2cccnc2)cs1`, the inhibition was 95.1% (active).
Regarding `CC(C)c1ccc(Nc2nnc(SCC(=O)c3nnc(-c4ccccc4)o3)s2)cc1`, the inhibition was 98.1% (active).
As to `COC(=O)[C@]1(CC(C)C)N[C@H](c2ccc(SC3CCCCC3)cc2)[C@@H]2C(=O)N(C)C(=O)[C@@H]21`, the inhibition was -4.22%.
`O=C(c1cn(-c2ccccc2)nc1-c1cccnc1)N1CCN(S(=O)(=O)c2ccccc2F)CC1`: the inhibition is -0.713%.
For the compound `O=C(N/N=C/c1ccccn1)c1cccnc1`, the inhibition was -5.07%.
For `CCOc1ccc(-c2n[nH]c(=S)n2/N=C/c2cc3c(cc2[N+](=O)[O-])OCO3)cc1`, the inhibition was 84.2% (active).
`O=C(CN1CCOC1=O)N1CCCC(Nc2ccc(F)c(F)c2)C1` (configuration not stated): the inhibition was 12.5%.
The same measure for `CN1C(=O)[C@H]2[C@@H](/C=C/c3ccccc3)N3C(=O)CN(Cc4ccc(-c5ccccc5)cc4)C(=O)[C@@]3(C)[C@H]2C1=O`: 3.57%; for `Cc1ccc(-c2nn(-c3ccc(F)cc3)cc2C(=O)NCC(c2cccs2)N2CCOCC2)cc1` (configuration not stated): -3.7%.
With `CCOC(=O)c1ccccc1NC(=O)CSc1nc2ccccc2c(=O)[nH]1`, the inhibition was -0.524%.
Take `CC(C)(C)c1ccc(C(=O)NCc2ccco2)cc1`: the inhibition is 1.34%.
In the case of `CC(NC(=O)c1ccccc1F)c1cccc2ccccc12` (configuration not stated), the inhibition is -16.5%.
For `c1ccc(Nc2nc(N3CCOCC3)c3ccccc3n2)cc1`, the inhibition was 48.8%.
With `O=C(CSC1CC(=O)N(CCc2ccccc2)C1=O)Nc1ccc(Cl)cc1` (configuration not stated), the inhibition is 93.5% (active).
For the compound `COc1ccccc1NC(=O)C(C)OC(=O)c1ccc(-n2cnnn2)cc1` (configuration not stated), the inhibition is 7.2%.
The same measure for `O=C(c1ccc2ccccc2n1)N1CCN(c2ccccc2Cl)CC1`: 2.19%; for `Cc1ccc(-c2csc(-c3cc(C)on3)n2)cc1`: -0.833%; for `Cc1ccc(CNC(=O)c2cc(-c3ccccc3C)n(CC3CC(c4cccc([N+](=O)[O-])c4)=NO3)n2)cc1` (configuration not stated): -3.66%.
The same measure for `COc1ccccc1-c1c(C#N)c(N)nc2c1CCC2`: 0.706%.
On to `COc1ccc2nc3n(c(=O)c2c1)-c1ccc(Cl)cc1C(=O)NC3Cc1ccccc1` (configuration not stated), for which the inhibition was -0.323%.
Consider `COC(=O)C(CC(=O)Nc1cc(C)ccc1C)Nc1ccccc1OC` (configuration not stated), for which the inhibition was 98.4% (active).
In the case of `O=c1cc(CO)oc(C(Nc2cccc([N+](=O)[O-])c2)c2ccccn2)c1O` (configuration not stated), the inhibition is 94.5% (active).
The same measure for `Cc1ccc(OCC(=O)Oc2ccccc2[N+](=O)[O-])cc1`: 8.6%.
The same measure for `C[C@H](CO)N1C[C@H](C)[C@@H](CN(C)C(=O)NC2CCCCC2)Oc2ccc(NC(=O)c3ccncc3)cc2C1=O`: -4.41%; for `Cc1ccccc1NC(=O)C(C)OC(=O)CCC(=O)N(CC(C)C)c1c(N)n(CC(C)C)c(=O)[nH]c1=O` (configuration not stated): -8.82%; for `COc1cc(/C=N/NC(=O)Cc2ccccc2)cc(OC)c1OC`: -4.39%.
For `O=C(CSc1ccc(-c2ccco2)nn1)Nc1cccc(F)c1`, the inhibition was -14%.
The same measure for `COc1ccc(N2CCN(C(=O)c3cccs3)CC2)cc1`: 93.9% (active); for `COc1ccccc1CN1CC(C(=O)NCCc2cn[nH]c2)CCC1=O` (configuration not stated): -0.59%; for `COCCNC(=O)CCCN1C(=O)c2ccccc2Sc2ncccc21`: -3.3%.
